Measured values as given in PubChem BioAssay (NCATS).
Inconclusive results are not listed. A call without a number means that no potency is given here. Calls of active or inactive are those of the source. Unless noted, calls come from the whole dose curve; as a rule, active = well fitted activation curve with a large enough effect in the main read-out, with a control signal flat (not every such curve was filed as active); inconclusive = small, poorly fitted or top-dose-only effect, or effect the other way, or a change in a side signal; inactive = flat fitted curve, though single readings scatter.

Biological target: Mitogen-activated protein kinase 10 (Mus musculus) (UniProt Q61831)
Assay: JNK3 AlphaScreen Assay (AID 530; active = well fitted curve in either direction with a large enough effect, not every such curve was filed as active;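 note: kinase came from lysate of stimulated human HepG2 cells; signal reports phosphorylation of biotinylated GST-cJun 1-79 at Ser73 with 10 µM ATP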)
Conditions: JNK3 lysate, c-Jun phosphorylation; series mostly up to 57.1 µM
Procedure, shortened: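 Inhibitors reduce antibody binding to phosphorylated biotin-cJun, lowering AlphaScreen luminescence. Lysates from HepG2 cells pre-activated by IL-1beta plus TNF-alpha supplied JNK3; compounds were titrated.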

SMILES | Potency
COc1ccccc1-c1ccc2ncnc(N(C)Cc3ccco3)c2c1 | inactive
Cn1c(=O)c(-c2ccccc2)nc2cnc(Nc3ccccc3)nc21 | inactive
COc1ccc(C(=O)N2CCC3(CCCN(c4cccc(-c5ccccc5)c4)C3)CC2)cc1 | inactive

Biological target: 3',5'-cyclic-AMP phosphodiesterase 4B (Homo sapiens) (UniProt Q07343)
Assay: qHTS Assay for Inhibitors of PDE-IV (AID 607)
Conditions: HEK293 ACTOne CNG channel cells, membrane potential fluorescence; series mostly up to 22.9 µM
Procedure, shortened: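 The readout is membrane depolarisation from a cAMP-sensing CNG channel, detected with a potential dye at ex 535/em 590. Cells were HEK293-derived (endogenous PDE-IV) at 1000 cells/well, titrated up to 22.9 uM final.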

Chain of 3',5'-cyclic-AMP phosphodiesterase 4B (Homo sapiens) (Q07343 whole entry, looked up): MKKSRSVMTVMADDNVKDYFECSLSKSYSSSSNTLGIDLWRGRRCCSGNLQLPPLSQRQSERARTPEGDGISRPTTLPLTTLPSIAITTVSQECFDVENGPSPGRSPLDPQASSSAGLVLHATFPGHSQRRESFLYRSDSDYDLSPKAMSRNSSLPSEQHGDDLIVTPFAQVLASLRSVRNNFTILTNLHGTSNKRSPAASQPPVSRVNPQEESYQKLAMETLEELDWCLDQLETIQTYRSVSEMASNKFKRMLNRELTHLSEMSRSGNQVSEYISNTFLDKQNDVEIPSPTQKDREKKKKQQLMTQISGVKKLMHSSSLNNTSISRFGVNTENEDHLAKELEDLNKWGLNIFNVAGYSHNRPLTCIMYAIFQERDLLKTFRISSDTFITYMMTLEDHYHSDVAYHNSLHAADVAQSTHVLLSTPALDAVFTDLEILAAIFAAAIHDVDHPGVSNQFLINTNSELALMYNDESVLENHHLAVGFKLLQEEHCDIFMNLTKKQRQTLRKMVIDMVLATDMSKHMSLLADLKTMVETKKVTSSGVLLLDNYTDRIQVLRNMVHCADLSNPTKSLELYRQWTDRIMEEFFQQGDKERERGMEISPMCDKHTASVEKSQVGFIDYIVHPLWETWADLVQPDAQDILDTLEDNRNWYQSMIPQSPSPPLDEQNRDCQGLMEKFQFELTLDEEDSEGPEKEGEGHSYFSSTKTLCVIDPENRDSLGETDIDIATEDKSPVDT

SMILES | Potency
COc1ccc(C(=O)N2CCC3(CCN(Cc4cc(C(F)(F)F)cc(C(F)(F)F)c4)CC3)CC2)cc1 | inactive
O=c1c(-c2cc(F)cc(F)c2)nc2cnc(N3CCOCC3)nc2n1-c1ccccc1 | inactive
COc1ccc(C(=O)N2CCC[C@@]3(CCN(Cc4cc(C(F)(F)F)cc(C(F)(F)F)c4)C3)C2)cc1 | inactive
COc1ccc(CNc2nc(-c3ccc4c(c3)OCO4)nc3ccccc23)c(OC)c1 | inactive
O=C(c1csnn1)N1CCC2(CC1)CN(c1cccc(-c3ccccc3)c1)C2 | inactive
COc1ccc(C(=O)N2CCC3(CCCN(Cc4cc(C(F)(F)F)cc(C(F)(F)F)c4)C3)CC2)cc1 | inactive
N#CCCn1c(=O)c(-c2ccc(Cl)cc2)nc2cnc(Nc3ccccc3)nc21 | inactive
O=c1c(-c2ccc(F)cc2)nc2cnc(Nc3ccccc3)nc2n1Cc1cccs1 | inactive
COc1cccc(-c2nccc(NCc3cccs3)n2)c1 | inactive
Cc1c(CC(C)(C)C(=O)O)n(Cc2ccc(Cl)cc2)c2ccc(F)cc12 | inactive
Cc1nc2cnc(N(C)C)nc2n(-c2ccccc2)c1=O | inactive
Cn1cc(-c2nc3cnc(N4CCOCC4)nc3n(CCC#N)c2=O)c2ccccc21 | inactive
COc1ccc(-c2nc3cnc(Nc4cccc(OC)c4)nc3n(Cc3cccs3)c2=O)cc1 | inactive
COCCn1c(=O)c(-c2cccs2)nc2cnc(N3CCOCC3)nc21 | inactive
COc1c(O)cc2oc3cc(O)c(CC=C(C)C)c(O)c3c(=O)c2c1CC=C(C)C | inactive
COc1cccc(Cn2c(=O)c(-c3ccc(Cl)cc3)nc3cnc(N4CCNCC4)nc32)c1 | inactive
COc1ccc(C(=O)N2CCC3(CCCN(c4cccc(-c5ccccc5)c4)C3)CC2)cc1 | inactive

Biological target: Cytochrome P450 2C9 (Homo sapiens) (UniProt P11712)
Assay: qHTS Assay for Inhibitors and Substrates of Cytochrome P450 2C9 (AID 883; active = well fitted inhibition curve with a large enough effect; note: potency is the fitted concentration of half-maximal effect; nearly all actives have a fitted effect of over 60% in size)
Conditions: recombinant CYP2C9, luciferin-H luminescence, 60 min; series mostly up to 57.1 µM
Procedure, shortened: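 A luminogenic readout tracked human CYP2C9 (10nM) converting deoxyluciferin (100uM, at KM) in 25mM KPO4 during 60 min at 37C with regenerated NADPH. Values normalized to 57uM sulphaphenazole as complete inhibition.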

Chain of Cytochrome P450 2C9 (Homo sapiens) (P11712 whole entry, looked up): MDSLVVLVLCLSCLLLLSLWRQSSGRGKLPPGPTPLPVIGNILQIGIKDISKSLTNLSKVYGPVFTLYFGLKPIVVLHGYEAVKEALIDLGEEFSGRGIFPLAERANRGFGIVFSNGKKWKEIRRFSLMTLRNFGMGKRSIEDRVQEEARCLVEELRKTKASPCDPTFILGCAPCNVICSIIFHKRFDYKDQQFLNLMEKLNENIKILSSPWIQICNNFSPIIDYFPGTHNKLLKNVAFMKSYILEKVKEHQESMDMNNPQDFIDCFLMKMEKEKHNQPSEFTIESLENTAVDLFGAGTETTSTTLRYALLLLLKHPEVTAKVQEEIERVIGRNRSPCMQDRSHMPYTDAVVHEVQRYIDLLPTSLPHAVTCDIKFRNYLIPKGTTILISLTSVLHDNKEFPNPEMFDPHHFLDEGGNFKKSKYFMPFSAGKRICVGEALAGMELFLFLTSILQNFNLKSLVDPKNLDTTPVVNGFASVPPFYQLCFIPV

SMILES | Potency
Cc1c(CC(C)(C)C(=O)O)n(Cc2ccc(Cl)cc2)c2ccc(F)cc12 | 0.501 µM (active)
COc1c(O)cc2oc3cc(O)c(CC=C(C)C)c(O)c3c(=O)c2c1CC=C(C)C | 5.01 µM (active)
COC(=O)C1=C(C)NC(C)=C(C(=O)OCCSc2ccccc2)[C@@H]1C | 3.16 µM (active)
